# PubChem BioAssay AID485270 (The Scripps Research Institute Molecular Screening Center, 2010)
# Hit rate of the full screen: of about 330,000 compounds, about 5,800 (1.8%) were called active. No stated cut-off is given here; in the data, active means inhibition mostly above about 38% (no sharp cut-off); inactive means mostly below about 40%. The list comes from a sample in which actives are over-represented; it also holds similar structures and randomly drawn compounds.
# Target: Orexin/Hypocretin receptor type 1 (Homo sapiens) (UniProt O43613)
# Sequence (O43613 whole entry, looked up): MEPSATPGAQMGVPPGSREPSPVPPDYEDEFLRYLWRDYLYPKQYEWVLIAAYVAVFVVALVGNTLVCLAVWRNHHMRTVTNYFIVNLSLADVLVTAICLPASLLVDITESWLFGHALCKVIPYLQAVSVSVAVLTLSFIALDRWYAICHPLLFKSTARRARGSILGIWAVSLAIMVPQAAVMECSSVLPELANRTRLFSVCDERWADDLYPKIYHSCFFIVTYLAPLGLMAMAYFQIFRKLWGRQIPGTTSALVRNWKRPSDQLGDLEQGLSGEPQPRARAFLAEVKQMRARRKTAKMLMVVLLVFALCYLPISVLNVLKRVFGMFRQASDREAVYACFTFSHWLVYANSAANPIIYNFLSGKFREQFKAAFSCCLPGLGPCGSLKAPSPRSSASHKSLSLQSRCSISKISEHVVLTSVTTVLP
# Experiment: blocks the human orexin 1 receptor (AID 485270);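 further: 0% = agonist challenge alone and 100% = reference antagonist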
# Conditions: OX1R-expressing cells, FRET antagonist read-out; at 6.6 µM; hits give high values
row,Compound,inhibition
1,O=C(Cc1ccccc1)N1CCN(C2CCCCCC2)CC1,-3.88% (inactive)
2,Cc1nc2ccc(N3CCN(C)CC3)cc2nc1C,36.4% (inactive)
3,COc1cccc(-c2nc3ccc(N4CCN(C)CC4)cc3[nH]2)c1,20.4% (inactive)
4,CC(=O)Nc1ccc(C(=O)C(Cc2ccccc2)N(C)C)cc1 (stereo not given),4.57% (inactive)
5,COc1ccccc1N=Nc1c(O)[nH]c(=S)[nH]c1=O,55.9% (active)
6,COc1ccc2c(c1O)-c1cccc3c1[C@@H](C2)N(C)CC3,21.8% (inactive)
7,O=C(N/N=C/c1c(O)n(C2CC2)c(=S)[nH]c1=O)c1ccccc1Cl,16.5% (inactive)
8,CCN1CCN(c2ccc([N+](=O)[O-])cc2C#N)CC1,30.8% (inactive)
9,CCN(CC)c1ccc([N+](=O)[O-])c2cccnc12,28.8% (inactive)
10,CN1CCN(Cc2ccc(OC(F)(F)F)cc2)CC1,2.95% (inactive)
11,CNC(=O)Nc1ccc(C(O)(C(=O)OC)C(F)(F)F)cc1 (stereo not given),1.75% (inactive)
12,CN1CCN(c2cc(N3CCNCC3)ccc2[N+](=O)[O-])CC1,61% (active)
13,O=C1N=c2ccccc2=C/C1=C\c1c(O)[nH]c(=S)[nH]c1=O,42.6% (inactive)
14,O=C(CSC1c2ccccc2-c2ccccc21)N/N=C/c1ccccc1,53.4% (inactive)
15,CCOCCc1c(O)[nH]c(=S)[nH]c1=O,-2.14% (inactive)
16,Cc1cccc2c(CCN)c[nH]c12,13.2% (inactive)
17,O=C(N/N=C/c1c(O)n(C2CC2)c(=S)[nH]c1=O)c1ccccc1,48.4% (active)
18,O=c1[nH]c(CN2CC=C(c3ccccc3)CC2)nc2scc(-c3cccs3)c12,7.54% (inactive)
19,O=C(N/N=C/c1c(O)n(Cc2ccccc2)c(=O)[nH]c1=O)c1ccccc1,20.1% (inactive)
20,CN(c1ccccc1)c1ccc([N+](=O)[O-])c2nonc12,73.5% (active)
